Screening data deposited in PubChem BioAssay by several laboratories.
The list is not random: actives were taken first. Their share in the collection is about 1.6%.
HTR5A inv ag: counter-screen for OPRM1-OPRD1 inverse agonists: human HTR5A inverse agonism; HTR5A cell line, luminescence; P47898; AID 504634; 340,000 compounds, 0.083% hits; inhibition, % at 9.3 µM; in the data active = inhibition mostly above about 23%, no sharp cut-off; inactive = mostly below about 18%
OPRM1-OPRD1 inv: inverse agonists of human mu-delta opioid receptor heterodimerization; P35372+P41143; cell-based MOR-DOR heterodimer luminescence, inverse agonism; inhibition, % at 9.3 µM; 340,000 compounds, 0.21% hits; in the data active = inhibition above about 22%, passing the limit was not always enough
Target sequence (P35372 whole entry, looked up): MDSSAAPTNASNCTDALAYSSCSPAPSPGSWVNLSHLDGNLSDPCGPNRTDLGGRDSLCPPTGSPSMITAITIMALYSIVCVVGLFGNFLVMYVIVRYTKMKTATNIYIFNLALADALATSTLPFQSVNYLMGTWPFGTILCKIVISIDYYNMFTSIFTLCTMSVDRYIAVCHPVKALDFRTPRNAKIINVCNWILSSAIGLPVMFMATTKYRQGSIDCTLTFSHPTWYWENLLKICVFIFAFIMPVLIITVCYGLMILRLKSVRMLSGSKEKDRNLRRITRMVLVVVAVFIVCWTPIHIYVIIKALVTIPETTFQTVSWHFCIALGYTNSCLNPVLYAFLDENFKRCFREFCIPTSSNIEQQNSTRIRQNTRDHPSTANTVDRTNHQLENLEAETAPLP
Target sequence (P41143 whole entry, looked up): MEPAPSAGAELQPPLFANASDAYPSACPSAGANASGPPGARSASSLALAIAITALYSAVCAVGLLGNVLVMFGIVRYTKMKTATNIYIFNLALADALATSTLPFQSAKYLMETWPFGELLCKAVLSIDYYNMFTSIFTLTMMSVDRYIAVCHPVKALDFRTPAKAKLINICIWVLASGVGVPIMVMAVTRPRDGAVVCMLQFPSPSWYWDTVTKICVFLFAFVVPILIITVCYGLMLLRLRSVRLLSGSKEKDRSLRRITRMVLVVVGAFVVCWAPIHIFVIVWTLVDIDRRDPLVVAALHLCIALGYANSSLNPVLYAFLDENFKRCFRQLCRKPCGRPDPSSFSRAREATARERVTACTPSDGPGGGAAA
HTR5A ag: activates human HTR5A in OPRM1-OPRD1 agonist counter-screen | P47898 | activation, % at 9.3 µM | AID 504692 | HTR5A agonist assay, luminescence, cell-based | 340,000 compounds, 0.61% hits; in the data active = activation mostly above about 9.5%, no sharp cut-off; inactive = mostly below about 7.6%
NALP1 inh: NALP1 inhibition; S. cerevisiae NALP1/ASC/caspase-1 growth, X-gal OD620, 72 h; inhibition, % at 10 µM; 280,000 compounds, 0.61% hits; AID 2071; in the data active = inhibition mostly above about 24%, no sharp cut-off; inactive = mostly below about 32%
PolyA inh: blocks polyadenylation in yeast reporter cells. AID 1875. activity score, % at 12 µM. 300,000 compounds, 0.02% hits. S. cerevisiae SKY197-pL101 polyadenylation reporter, beta-gal luminescence; efflux-impaired pdr1/pdr3 knockout yeast; score 100 = 6 SD above DMSO;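 active = lowest replicate activity score at least 50, where 100 means six control SD above control mean; inconclusive = lowest score under 50 but half or more replicates reach 50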;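 note: yeast exposed to compound for 9 h at 30 °C; higher score means more reporter readthrough which indicates perturbed polyadenylation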
MOR-DOR ag: OPRM1-OPRD1 heterodimerization agonism; P35372+P41143; cells, luminescence; activation, % at 9.3 µM; 340,000 compounds, 0.3% hits; in the data active = activation above about 18%
Hits are given with their value; i = inactive; ? = inconclusive; nt = no result given.

SMILES | HTR5A inv ag | OPRM1-OPRD1 inv | HTR5A ag | NALP1 inh | PolyA inh | MOR-DOR ag
COc1ccc2nc(SCC(=O)N(C)C3CCCCC3)[nH]c2c1 | i | i | i | nt | nt | i
CC(C)(C)OC(=O)C[C@H]1C/C=C\C[C@@H](CC(=O)N(CCO)Cc2ccccc2)C(=O)NC[C@@H](c2ccccc2)OC1=O | i | i | i | nt | nt | i
COc1cccc(NC(C(=O)Nc2cccc(C(C)=O)c2)c2ccccc2)c1 (stereo unspecified) | i | i | i | nt | i | i
CCOc1ccccc1NC(=O)C(CC(C)C)NC(=O)C1CCC(C)CC1 (stereo unspecified) | i | i | i | 43 | i | i
CCC(=O)Nc1cccc(SC)c1 | i | i | 13 | i | i | i
CCOC(=O)NC(c1cccc(Cl)c1)C1CCCCCC1=O (stereo unspecified) | i | i | i | 43 | i | i
Fc1ccc(N2CCN(C(=S)NCc3ccco3)CC2)cc1 | i | i | i | i | i | i
C=CCNc1nc(-c2ccc(O)c(C(N)=O)c2)cs1 | i | i | i | i | i | i
CCCNc1[nH]c(=O)n(C)c(=O)c1N=O | i | i | 9.6 | i | i | i
N#CCOC(=O)c1c2c(nc3ccccc13)CCC2 | i | i | i | i | i | i
O=C(Nc1ccc(Cl)cc1)OC(CN1CCCCC1)C(F)(F)F (stereo unspecified) | i | i | i | 25 | i | i
CN(C)c1cccc(NC(=O)CCc2ccccc2)c1 | i | i | i | i | i | i
Cc1ccc(S(=O)(=O)NC(=O)Nc2ccc(OC(F)F)cc2)cc1 | nt | nt | nt | 36 | i | nt
Cc1nn(-c2ccc(Cl)cc2)c(=O)c2ccccc12 | i | i | i | i | i | i
Cc1c(C)c2c(OCC(=O)N[C@@H](C)C(=O)O)cc3c(c2oc1=O)CCC(C)(C)O3 | i | i | i | i | i | i
CC(C)(C)c1cc(=O)[nH]c(SCc2ccccc2Cl)n1 | i | i | 12 | i | nt | i
C/C(=N/NS(=O)(=O)c1ccc(C)cc1)c1c[nH]c2ccccc12 | i | i | 11 | i | i | i
Cc1ccc(S(C)(=O)=N/C=C2\C(=O)c3sccc3N(C)S2(=O)=O)cc1 (stereo unspecified) | i | i | i | i | i | i
COc1ccc(Cl)cc1NC(=O)C1CC(=O)N(C2CCCCC2)C1 (stereo unspecified) | i | i | i | i | i | i
O=C(Nc1cccc(-c2cnc3ccccc3n2)c1)c1cccc(NC(=O)c2ccco2)c1 | i | i | 14 | i | i | 51
Cc1cccc(OCC(=O)NCC(=O)N/N=C/c2ccccc2)c1 | i | i | 10 | i | i | i
CC(Sc1nnc(-c2ccco2)n1C)C(=O)N1C(C)CCCC1C (stereo unspecified) | i | i | i | 36 | i | i
O=C(CCN1C(=O)c2ccccc2C1=O)Nc1ccc(F)cc1 | i | i | i | i | i | i
CC(=O)NCC1CCCN(Cc2cn(-c3ccccc3)nc2-c2ccc3c(c2)OCO3)C1 (stereo unspecified) | i | i | i | i | i | i
CCOC(=O)C1CCN(S(=O)(=O)c2ccc3[nH]c(=O)oc3c2)CC1 | i | i | i | 40 | i | i
SMILES | HTR5A inv ag | OPRM1-OPRD1 inv | HTR5A ag | NALP1 inh | PolyA inh | MOR-DOR ag
COCCCn1cc(C(=O)c2ccccc2OCC(=O)Nc2cccc(F)c2)cc(C#N)c1=O | i | i | i | i | i | i
CN(C)S(=O)(=O)c1ccc(Cl)c(C(=O)NNC(=O)Cn2ccc(C(F)(F)F)n2)c1 | i | i | i | nt | nt | i
O=C(/C=C/c1cccc([N+](=O)[O-])c1)N(c1ccccn1)c1ccccn1 | i | i | i | nt | i | i
CCN1CCN(c2ncnc3c2sc(=S)n3-c2ccccc2)CC1 | i | i | i | 44 | i | i
Cc1cc(C)cc(NC(=O)C(Nc2ccccc2)c2ccccc2)c1 (stereo unspecified) | i | i | 12.4 | nt | i | i
CCOc1ccc(OCCCC(=O)N2CCN(S(=O)(=O)c3ccc(Cl)cc3)CC2)cc1 | i | i | i | nt | i | i
COc1ccccc1NC(=O)CSCc1ccc([N+](=O)[O-])cc1 | i | i | i | 41 | i | i
O=S(=O)(c1ccc2c(c1)OCCO2)N1CCN(Cc2ccccc2)CC1 | i | i | 14 | i | i | i
CN1CCC(NC(=S)Nc2cccc([N+](=O)[O-])c2)CC1 | i | i | i | i | i | i
Cc1ccc(NC(=O)CNC(=O)Cc2cccc3ccccc23)c(O)c1 | i | i | i | nt | i | i
O=C(Nc1ccc(N2CCN(C(=O)c3ccco3)CC2)c(Cl)c1)c1cc2ccccc2o1 | i | i | 14.2 | i | i | i
COc1ccc(S(=O)(=O)/N=C2/C=CC(=O)C(C)=C2C)cc1 | i | i | i | i | i | i
O=C1CC(N2CCN(S(=O)(=O)c3ccccc3F)CC2)C(=O)N1c1ccc(F)cc1F (stereo unspecified) | i | i | i | nt | nt | i
O=C1/C(=C/c2cccnc2)CC/C1=C\c1cccnc1 | i | i | i | i | i | i
CCCN(CC(=O)Nc1cc(C)on1)CC(=O)Nc1ccccc1C | i | i | i | nt | nt | i
Cc1noc(C)c1COC(=O)c1ccc2c(c1)S(=O)(=O)c1ccccc1C2=O | i | i | 10 | i | i | i
COc1ccc(C(=O)Nc2ccc(OC)c([N+](=O)[O-])c2)cc1Br | i | i | i | i | i | i
CS(=O)(=O)N1CCN(c2ccccc2NC(=O)C(c2ccccc2)c2ccccc2)CC1 | i | i | i | 43 | i | i
CCOC(=O)N1CCN(CC(O)COc2ccccc2C(C)CC)CC1 (stereo unspecified) | i | i | i | 26 | i | i
CCOc1nc(NCCO)nc(Nc2cc(Cl)ccc2OC)n1 | i | i | i | i | i | i
O=C(CSc1nc2ccccc2[nH]1)Nc1nc(-c2ccc(Br)cc2)cs1 | i | i | i | i | i | i
CCOC(=O)c1cccc(NC(=O)/C=C/c2cccc([N+](=O)[O-])c2)c1 | i | i | i | i | i | i
COc1ccc(Nc2nc(Nc3ccc(OC)cc3)nc(-n3[nH]c(=O)c(C)c3C)n2)cc1 | 42.6 | i | i | i | i | i
CNCc1ccccc1Sc1cccc(O)c1 | i | i | i | i | i | i
O=C(NCc1cccc(C(F)(F)F)c1)C1CCC(=O)N(C2CCCCCC2)C1 (stereo unspecified) | i | i | i | i | i | i
O=C(NCc1ccco1)c1ccc(C(=O)NCc2ccco2)s1 | i | i | 10 | i | i | i
